Data taken from article PMC7862700, “An all-to-all approach to the identification of sequence-specific readers for epigenetic DNA modifications on cytosine”.

What was measured:
Assay in all cases: DAPPL (digital affinity profiling via proximity ligation, sequencing); 10 mM Tris-HCl pH 7.5, 50 mM NaCl, 1 mM DTT, 4% glycerol, room temperature, 30 min; GST-TFs on glutathione beads, 16-mer random dsDNA library, 0.1% formaldehyde crosslink after washing; high values mean tight binding
SPI1 = SPI1 (Homo sapiens, UniProt P17947 1-270); conditions: protein: recombinant; tags: N-terminal GST; dsDNA, one strand shown
Method in brief: (§1)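 After expression in yeast as GST fusions, human transcription factors were bound to glutathione beads, DNA-barcoded and mixed with a tag-only sample. The pools were incubated with 200 nmole of a 16-mer random double-stranded DNA library in Tris/NaCl/DTT/glycerol buffer (30 min, room temperature), washed and crosslinked with 0.1% formaldehyde. Proximity ligation with BsaI/T4 ligase ran for 1 h at 37 °C, before PCR amplification and sequencing on an Illumina NextSeq500. Binding signal is a hexamer's read frequency for a factor divided by its frequency for the tag-only sample.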

HSF1 = HSF1 (Homo sapiens, UniProt Q00613 1-529); conditions: protein: recombinant; tags: N-terminal GST; chain copies: 3; dsDNA, one strand shown
Sequence of HSF1 (Q00613 whole entry): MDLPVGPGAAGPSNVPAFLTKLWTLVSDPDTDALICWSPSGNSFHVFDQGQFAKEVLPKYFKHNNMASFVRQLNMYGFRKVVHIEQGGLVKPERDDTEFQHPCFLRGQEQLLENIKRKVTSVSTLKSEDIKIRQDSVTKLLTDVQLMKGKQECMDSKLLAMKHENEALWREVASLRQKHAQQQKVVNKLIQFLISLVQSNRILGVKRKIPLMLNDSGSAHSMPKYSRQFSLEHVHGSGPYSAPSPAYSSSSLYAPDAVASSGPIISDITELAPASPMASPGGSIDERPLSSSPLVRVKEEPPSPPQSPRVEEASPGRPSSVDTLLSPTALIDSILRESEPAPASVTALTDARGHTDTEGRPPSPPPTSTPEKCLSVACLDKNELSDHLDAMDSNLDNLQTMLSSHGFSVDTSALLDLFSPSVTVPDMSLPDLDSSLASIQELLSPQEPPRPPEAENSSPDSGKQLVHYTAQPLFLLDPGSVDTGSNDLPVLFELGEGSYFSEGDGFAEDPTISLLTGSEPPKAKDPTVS
Method in brief: as §1

SPIC = target: T1, SPIC (Homo sapiens, UniProt Q8N5J4 1-248); conditions: protein: recombinant; tags: N-terminal GST; dsDNA, one strand shown
T1 sequence: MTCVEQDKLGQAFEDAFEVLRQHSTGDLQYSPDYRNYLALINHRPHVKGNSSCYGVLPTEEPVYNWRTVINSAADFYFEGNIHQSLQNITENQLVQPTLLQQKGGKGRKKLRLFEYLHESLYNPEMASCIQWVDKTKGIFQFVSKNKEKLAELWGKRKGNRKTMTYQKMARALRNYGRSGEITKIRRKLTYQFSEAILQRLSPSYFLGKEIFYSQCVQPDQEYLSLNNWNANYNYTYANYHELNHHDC
Method in brief: as §1

ELK4 = target: T2, ELK4 (Homo sapiens, UniProt P28324-2 1-405); conditions: protein: recombinant; tags: N-terminal GST; dsDNA, one strand shown
T2 sequence: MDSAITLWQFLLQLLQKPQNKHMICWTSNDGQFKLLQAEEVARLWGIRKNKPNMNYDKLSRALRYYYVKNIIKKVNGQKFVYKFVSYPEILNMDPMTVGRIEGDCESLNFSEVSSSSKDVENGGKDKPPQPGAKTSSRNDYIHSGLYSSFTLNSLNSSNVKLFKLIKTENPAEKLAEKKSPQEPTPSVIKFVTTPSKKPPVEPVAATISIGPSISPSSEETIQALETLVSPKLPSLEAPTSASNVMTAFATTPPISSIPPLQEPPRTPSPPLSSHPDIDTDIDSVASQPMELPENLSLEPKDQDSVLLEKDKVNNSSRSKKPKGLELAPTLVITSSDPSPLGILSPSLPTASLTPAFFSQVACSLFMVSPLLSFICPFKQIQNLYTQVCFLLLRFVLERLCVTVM
Method in brief: as §1

ETV3 = target: T3, ETV3 (Homo sapiens, UniProt P41162-2 1-143); conditions: protein: recombinant; tags: N-terminal GST; dsDNA, one strand shown
T3 sequence: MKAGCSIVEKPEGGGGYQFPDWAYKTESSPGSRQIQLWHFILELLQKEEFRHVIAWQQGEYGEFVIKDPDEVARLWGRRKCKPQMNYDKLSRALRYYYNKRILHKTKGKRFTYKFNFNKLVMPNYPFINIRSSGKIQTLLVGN
Method in brief: as §1

ELK1 = target: T4, ELK1 (Homo sapiens, UniProt P19419 1-428); conditions: protein: recombinant; tags: N-terminal GST; dsDNA, one strand shown
T4 sequence: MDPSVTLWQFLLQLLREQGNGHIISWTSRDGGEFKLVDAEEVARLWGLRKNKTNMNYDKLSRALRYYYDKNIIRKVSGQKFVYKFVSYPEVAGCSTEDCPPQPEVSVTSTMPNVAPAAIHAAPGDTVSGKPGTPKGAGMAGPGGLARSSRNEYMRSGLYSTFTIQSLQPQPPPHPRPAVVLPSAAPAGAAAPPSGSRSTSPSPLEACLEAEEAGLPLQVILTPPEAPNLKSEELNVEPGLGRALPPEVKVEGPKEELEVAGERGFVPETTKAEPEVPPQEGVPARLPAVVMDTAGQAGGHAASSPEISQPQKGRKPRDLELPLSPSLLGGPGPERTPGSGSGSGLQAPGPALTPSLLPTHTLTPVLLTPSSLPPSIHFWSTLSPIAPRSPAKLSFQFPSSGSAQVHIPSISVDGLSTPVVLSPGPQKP
Method in brief: as §1

GABPA = target: T5, GABPA (Homo sapiens, UniProt Q06546 1-454); conditions: protein: recombinant; tags: N-terminal GST; dsDNA, one strand shown
T5 sequence: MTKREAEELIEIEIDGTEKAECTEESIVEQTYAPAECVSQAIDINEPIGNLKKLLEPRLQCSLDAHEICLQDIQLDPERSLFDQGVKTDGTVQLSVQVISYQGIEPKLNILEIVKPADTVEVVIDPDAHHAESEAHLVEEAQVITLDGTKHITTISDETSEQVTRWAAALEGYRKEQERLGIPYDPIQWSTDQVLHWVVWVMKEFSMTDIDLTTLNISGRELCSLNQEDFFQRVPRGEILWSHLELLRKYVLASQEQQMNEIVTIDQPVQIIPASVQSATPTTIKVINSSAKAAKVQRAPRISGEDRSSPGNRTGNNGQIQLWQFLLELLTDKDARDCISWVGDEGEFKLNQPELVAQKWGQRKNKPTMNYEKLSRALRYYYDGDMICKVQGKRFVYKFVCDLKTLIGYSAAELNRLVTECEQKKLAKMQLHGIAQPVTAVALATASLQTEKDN
Method in brief: as §1

ELF1 = ELF1 (Homo sapiens, UniProt P32519 1-619); conditions: protein: recombinant; tags: N-terminal GST; dsDNA, one strand shown
Sequence of ELF1 (P32519 whole entry): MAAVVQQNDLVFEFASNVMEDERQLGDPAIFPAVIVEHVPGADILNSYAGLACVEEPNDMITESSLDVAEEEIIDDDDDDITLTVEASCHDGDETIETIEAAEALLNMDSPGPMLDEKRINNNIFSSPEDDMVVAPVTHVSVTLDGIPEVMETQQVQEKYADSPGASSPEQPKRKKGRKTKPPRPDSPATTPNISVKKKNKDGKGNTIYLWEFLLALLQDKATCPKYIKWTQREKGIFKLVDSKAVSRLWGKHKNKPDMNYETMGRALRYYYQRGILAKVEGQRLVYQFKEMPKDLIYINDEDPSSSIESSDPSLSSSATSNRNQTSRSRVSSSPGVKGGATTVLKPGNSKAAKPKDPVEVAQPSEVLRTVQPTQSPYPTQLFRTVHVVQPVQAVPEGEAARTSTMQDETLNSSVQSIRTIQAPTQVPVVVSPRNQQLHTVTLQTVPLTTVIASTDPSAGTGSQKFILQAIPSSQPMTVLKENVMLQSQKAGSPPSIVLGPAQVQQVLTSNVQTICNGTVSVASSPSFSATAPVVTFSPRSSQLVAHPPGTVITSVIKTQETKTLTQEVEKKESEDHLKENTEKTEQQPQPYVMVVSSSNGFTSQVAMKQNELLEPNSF
Method in brief: as §1

EHF = target: T6, EHF (Homo sapiens, UniProt Q9NZC4 1-300); conditions: protein: recombinant; tags: N-terminal GST; dsDNA, one strand shown
T6 sequence: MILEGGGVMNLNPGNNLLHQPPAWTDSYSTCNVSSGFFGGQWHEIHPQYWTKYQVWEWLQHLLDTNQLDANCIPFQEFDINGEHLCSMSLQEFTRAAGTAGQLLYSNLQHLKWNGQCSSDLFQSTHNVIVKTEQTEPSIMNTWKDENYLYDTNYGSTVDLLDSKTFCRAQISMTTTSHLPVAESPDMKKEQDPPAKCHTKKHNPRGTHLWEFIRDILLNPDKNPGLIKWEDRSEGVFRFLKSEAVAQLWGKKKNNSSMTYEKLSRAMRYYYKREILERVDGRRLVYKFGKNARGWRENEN
Method in brief: as §1

SPIB = SPIB (Homo sapiens, UniProt Q01892 1-262); conditions: protein: recombinant; tags: N-terminal GST; dsDNA, one strand shown
Sequence of SPIB (Q01892 whole entry): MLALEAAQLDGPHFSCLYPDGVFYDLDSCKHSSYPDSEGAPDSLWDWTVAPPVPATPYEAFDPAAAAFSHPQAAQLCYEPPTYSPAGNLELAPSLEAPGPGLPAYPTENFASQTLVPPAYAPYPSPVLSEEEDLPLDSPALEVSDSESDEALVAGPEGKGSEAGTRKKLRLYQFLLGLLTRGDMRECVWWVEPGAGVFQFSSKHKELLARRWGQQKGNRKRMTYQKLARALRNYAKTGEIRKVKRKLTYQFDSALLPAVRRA
Method in brief: as §1

ELK3 = target: T7, ELK3 (Homo sapiens, UniProt P41970 1-407); conditions: protein: recombinant; tags: N-terminal GST; dsDNA, one strand shown
T7 sequence: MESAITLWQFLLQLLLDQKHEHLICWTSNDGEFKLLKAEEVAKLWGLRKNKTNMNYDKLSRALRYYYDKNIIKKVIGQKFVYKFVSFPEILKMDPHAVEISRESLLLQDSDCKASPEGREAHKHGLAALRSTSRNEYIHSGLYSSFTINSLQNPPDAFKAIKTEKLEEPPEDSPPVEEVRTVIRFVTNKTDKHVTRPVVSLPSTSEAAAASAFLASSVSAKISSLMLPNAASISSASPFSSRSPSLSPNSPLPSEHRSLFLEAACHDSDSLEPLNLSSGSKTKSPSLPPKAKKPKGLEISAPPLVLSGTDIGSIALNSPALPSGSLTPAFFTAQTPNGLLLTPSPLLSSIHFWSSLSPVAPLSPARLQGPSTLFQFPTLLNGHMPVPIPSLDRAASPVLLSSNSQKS
Method in brief: as §1

ELF4 = ELF4 (Homo sapiens, UniProt Q99607 1-663); conditions: protein: recombinant; tags: N-terminal GST; dsDNA, one strand shown
Sequence of ELF4 (Q99607 whole entry): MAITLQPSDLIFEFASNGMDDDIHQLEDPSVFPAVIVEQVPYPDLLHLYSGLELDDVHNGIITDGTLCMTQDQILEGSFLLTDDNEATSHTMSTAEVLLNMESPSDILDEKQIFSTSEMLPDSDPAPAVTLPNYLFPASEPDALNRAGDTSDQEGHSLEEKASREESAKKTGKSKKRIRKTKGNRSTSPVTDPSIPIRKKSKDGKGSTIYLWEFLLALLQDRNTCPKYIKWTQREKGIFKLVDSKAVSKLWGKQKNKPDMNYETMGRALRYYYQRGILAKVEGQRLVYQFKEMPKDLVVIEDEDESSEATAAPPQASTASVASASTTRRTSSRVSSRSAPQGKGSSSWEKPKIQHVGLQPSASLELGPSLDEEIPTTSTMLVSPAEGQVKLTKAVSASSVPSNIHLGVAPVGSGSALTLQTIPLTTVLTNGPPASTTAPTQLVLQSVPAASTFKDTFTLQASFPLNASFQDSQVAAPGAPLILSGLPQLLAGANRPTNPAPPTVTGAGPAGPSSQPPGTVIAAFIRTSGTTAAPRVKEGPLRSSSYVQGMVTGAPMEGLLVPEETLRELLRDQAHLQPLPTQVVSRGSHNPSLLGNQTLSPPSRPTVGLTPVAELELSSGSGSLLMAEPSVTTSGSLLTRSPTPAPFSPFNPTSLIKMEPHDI
Method in brief: as §1

ETV2 = target: T8, ETV2 (Homo sapiens, UniProt O00321 1-342); conditions: protein: recombinant; tags: N-terminal GST; dsDNA, one strand shown
T8 sequence: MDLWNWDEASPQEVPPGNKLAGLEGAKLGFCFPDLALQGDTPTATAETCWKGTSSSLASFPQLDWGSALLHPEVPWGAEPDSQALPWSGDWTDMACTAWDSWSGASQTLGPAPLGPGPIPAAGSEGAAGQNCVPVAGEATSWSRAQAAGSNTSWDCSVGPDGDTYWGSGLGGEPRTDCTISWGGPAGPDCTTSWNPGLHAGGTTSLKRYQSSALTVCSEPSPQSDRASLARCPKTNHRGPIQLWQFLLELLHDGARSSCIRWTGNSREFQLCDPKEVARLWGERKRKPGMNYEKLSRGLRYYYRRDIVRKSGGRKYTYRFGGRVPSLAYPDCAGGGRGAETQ
Method in brief: as §1

CRX = CRX (Homo sapiens, UniProt O43186 1-299); conditions: protein: recombinant; tags: N-terminal GST; dsDNA, one strand shown
Sequence of CRX (O43186 whole entry): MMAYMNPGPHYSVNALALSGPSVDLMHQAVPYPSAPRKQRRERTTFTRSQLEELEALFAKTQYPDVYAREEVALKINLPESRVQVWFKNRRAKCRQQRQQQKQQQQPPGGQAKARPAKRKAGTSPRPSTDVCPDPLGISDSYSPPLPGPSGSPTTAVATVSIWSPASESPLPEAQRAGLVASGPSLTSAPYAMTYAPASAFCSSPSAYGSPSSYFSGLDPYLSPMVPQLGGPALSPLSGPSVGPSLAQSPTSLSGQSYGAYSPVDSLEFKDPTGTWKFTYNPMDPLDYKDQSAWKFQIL
Method in brief: as §1

ETV1 = ETV1 (Homo sapiens, UniProt P50549 1-477); conditions: protein: recombinant; tags: N-terminal GST; dsDNA, one strand shown
Sequence of ETV1 (P50549 whole entry): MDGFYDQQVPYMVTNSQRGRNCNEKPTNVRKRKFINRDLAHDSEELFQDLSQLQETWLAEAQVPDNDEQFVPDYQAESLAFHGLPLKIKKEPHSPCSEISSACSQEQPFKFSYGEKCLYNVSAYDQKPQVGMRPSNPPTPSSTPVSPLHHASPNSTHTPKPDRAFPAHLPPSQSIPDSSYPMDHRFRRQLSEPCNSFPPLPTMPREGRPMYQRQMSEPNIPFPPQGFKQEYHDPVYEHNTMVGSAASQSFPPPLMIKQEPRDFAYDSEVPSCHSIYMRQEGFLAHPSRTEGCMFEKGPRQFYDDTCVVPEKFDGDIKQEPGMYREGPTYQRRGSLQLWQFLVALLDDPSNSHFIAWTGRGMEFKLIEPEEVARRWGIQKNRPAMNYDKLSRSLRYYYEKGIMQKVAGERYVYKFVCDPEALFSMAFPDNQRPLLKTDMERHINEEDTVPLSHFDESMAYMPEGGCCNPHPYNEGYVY
Method in brief: as §1

ETV3L = target: T9, ETV3L (Homo sapiens, UniProt Q6ZN32 1-361); conditions: protein: recombinant; tags: N-terminal GST; dsDNA, one strand shown
T9 sequence: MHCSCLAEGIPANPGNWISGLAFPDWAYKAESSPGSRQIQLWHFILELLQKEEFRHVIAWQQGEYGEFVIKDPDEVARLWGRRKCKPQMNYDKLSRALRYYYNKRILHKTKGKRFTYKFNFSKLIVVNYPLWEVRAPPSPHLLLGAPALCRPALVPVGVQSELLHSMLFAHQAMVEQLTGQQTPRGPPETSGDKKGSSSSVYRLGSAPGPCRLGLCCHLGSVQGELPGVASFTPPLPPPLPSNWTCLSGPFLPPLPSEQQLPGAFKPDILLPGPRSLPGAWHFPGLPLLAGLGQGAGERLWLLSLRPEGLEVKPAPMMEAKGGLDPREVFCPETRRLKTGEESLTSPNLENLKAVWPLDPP
Method in brief: as §1

ETS2 = target: T10, ETS2 (Homo sapiens, UniProt P15036 1-469); conditions: protein: recombinant; tags: N-terminal GST; dsDNA, one strand shown
T10 sequence: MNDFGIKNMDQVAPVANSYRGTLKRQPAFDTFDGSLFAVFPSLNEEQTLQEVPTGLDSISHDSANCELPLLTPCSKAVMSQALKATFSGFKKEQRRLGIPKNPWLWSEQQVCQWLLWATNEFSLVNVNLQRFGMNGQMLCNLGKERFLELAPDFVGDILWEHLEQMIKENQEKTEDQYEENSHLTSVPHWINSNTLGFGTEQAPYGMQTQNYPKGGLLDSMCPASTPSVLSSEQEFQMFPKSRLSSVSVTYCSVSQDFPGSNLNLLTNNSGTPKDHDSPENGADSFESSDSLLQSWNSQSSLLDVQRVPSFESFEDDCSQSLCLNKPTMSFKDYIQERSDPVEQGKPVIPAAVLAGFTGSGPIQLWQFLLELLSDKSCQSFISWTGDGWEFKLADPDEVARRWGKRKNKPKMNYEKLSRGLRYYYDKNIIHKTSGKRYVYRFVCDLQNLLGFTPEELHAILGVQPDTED
Method in brief: as §1

ETV7 = target: T11, ETV7 (Homo sapiens, UniProt Q9Y603 1-341); conditions: protein: recombinant; tags: N-terminal GST; dsDNA, one strand shown
T11 sequence: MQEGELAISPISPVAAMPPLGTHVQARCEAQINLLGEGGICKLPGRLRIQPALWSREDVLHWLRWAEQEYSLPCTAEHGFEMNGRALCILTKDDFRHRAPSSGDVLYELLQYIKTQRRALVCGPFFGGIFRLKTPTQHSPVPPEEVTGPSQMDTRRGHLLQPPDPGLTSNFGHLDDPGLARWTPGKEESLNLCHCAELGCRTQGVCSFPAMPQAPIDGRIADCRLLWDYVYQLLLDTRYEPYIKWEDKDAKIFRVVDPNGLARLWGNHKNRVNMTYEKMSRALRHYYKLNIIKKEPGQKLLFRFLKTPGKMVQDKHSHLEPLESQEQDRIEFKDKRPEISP
Method in brief: as §1

ELF5 = target: T12, ELF5 (Homo sapiens, UniProt Q9UKW6-2 1-255); conditions: protein: recombinant; tags: N-terminal GST; dsDNA, one strand shown
T12 sequence: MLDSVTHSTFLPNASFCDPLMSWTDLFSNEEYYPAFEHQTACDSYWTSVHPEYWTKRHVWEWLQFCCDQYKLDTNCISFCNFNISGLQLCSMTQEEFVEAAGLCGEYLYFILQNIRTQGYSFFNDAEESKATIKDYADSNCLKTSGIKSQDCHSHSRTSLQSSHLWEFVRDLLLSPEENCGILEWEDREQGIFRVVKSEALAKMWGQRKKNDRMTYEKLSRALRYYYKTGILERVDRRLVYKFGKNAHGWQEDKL
Method in brief: as §1

Sequence | binding signal (SPI1) | binding signal (HSF1) | binding signal (SPIC) | binding signal (ELK4) | binding signal (ETV3) | binding signal (ELK1) | binding signal (GABPA) | binding signal (ELF1) | binding signal (EHF) | binding signal (SPIB) | binding signal (ELK3) | binding signal (ELF4) | binding signal (ETV2) | binding signal (CRX) | binding signal (ETV1) | binding signal (ETV3L) | binding signal (ETS2) | binding signal (ETV7) | binding signal (ELF5)
GTGGAA | 1.15 fold enrichment (6-mer frequency, TF over GST control) | 1.23 fold enrichment (6-mer frequency, TF over GST control) | 1.02 fold enrichment (6-mer frequency, TF over GST control) | 1.06 fold enrichment (6-mer frequency, TF over GST control) | 1.02 fold enrichment (6-mer frequency, TF over GST control) |  |  |  |  |  |  |  |  |  |  |  |  |  | 
TGATAA | 1.05 fold enrichment (6-mer frequency, TF over GST control) | 1.2 fold enrichment (6-mer frequency, TF over GST control) | 1.04 fold enrichment (6-mer frequency, TF over GST control) | 1.06 fold enrichment (6-mer frequency, TF over GST control) | 1.05 fold enrichment (6-mer frequency, TF over GST control) | 1.04 fold enrichment (6-mer frequency, TF over GST control) | 1.03 fold enrichment (6-mer frequency, TF over GST control) | 1 fold enrichment (6-mer frequency, TF over GST control) | 1.07 fold enrichment (6-mer frequency, TF over GST control) | 1.05 fold enrichment (6-mer frequency, TF over GST control) | 1.09 fold enrichment (6-mer frequency, TF over GST control) | 1.07 fold enrichment (6-mer frequency, TF over GST control) | 1.02 fold enrichment (6-mer frequency, TF over GST control) | 1.52 fold enrichment (6-mer frequency, TF over GST control) | 1.07 fold enrichment (6-mer frequency, TF over GST control) | 1.06 fold enrichment (6-mer frequency, TF over GST control) | 1.01 fold enrichment (6-mer frequency, TF over GST control) | 1.08 fold enrichment (6-mer frequency, TF over GST control) | 1.02 fold enrichment (6-mer frequency, TF over GST control)
